Ten molecules from paper PMC7826789 (International Journal of Molecular Sciences, 2021) can be followed below.

Among the test systems are PRKG1; PRKG2; PRKX; RAF1; RET(M918T); RET(V804L); RET(V804M); RET; RIOK1; RIOK2; RIOK3; RIPK1; RIPK2; RIPK4; ROCK1.
What all share (conditions): Compound Concentration (nM):1000
For a further assay, the system named is T1, PRKR.
T1 construct: gene EIF2AK2

The subject of a further assay is T2, PRP4.
T2 construct: gene PRPF4B

A further assay relates to T3, PYK2.
T3 construct: gene PTK2B

A further assay concerns T4, QSK.
T4 construct: gene KIAA0999

For a further assay, the system named is T5, RIPK5.
T5 construct: gene DSTYK
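Also: KINOMEscan scanMAX binding as percent activity remaining versus control; lower means stronger binding.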

Consider `Cl.O=C(O[C@H]1CN[C@H](C#Cc2cc3ncnc(Nc4ccc5c(cnn5Cc5ccccc5)c4)c3s2)C1)N1CCOCC1` [GSK200398A], for which the “Percent Control” value was 95% in the assay on PRKG1; 100% with PRKG2; 65% with PRKR; 77% with PRKX; 100% with PRP4; 99% in the assay with PYK2. Moreover, the “Percent Control” value with QSK is 100%; in the assay on RAF1, 88%; with RET(M918T), 100%; in the assay on RET(V804L) it was 100%; in the assay with RET(V804M), 100%; in the assay with RET it was 100%. The “Percent Control” value is reported as 100% in the assay on RIOK1; 100% in the assay with RIOK2; 100% with RIOK3; 100% with RIPK1; 16% in the assay with RIPK2; 84% in the assay on RIPK4. The entries for the “Percent Control” value in the assay on RIPK5 and in the assay with ROCK1 were 100% and 96%, respectively.

As to `Nc1ncnc2occ(-c3ccc(NC(=O)Nc4cc(C(F)(F)F)ccc4F)cc3)c12` [GW770249X], the “Percent Control” value was 71% with PRKG1; 100% in the assay with PRKG2; 72% with PRKR; 100% in the assay on PRKX; 100% with PRP4; 90% with PYK2. The “Percent Control” value in the assay with QSK stood at 100%; in the assay with RAF1, 38%; with RET(M918T) it was 0.8%; in the assay on RET(V804L), 0.6%; in the assay with RET(V804M) it was 0.1%; with RET, 0%. The “Percent Control” value with RIOK1 turned out to be 56%; with RIOK2, 100%; in the assay on RIOK3 it was 44%; in the assay with RIPK1, 26%; in the assay with RIPK2 it was 100%; in the assay on RIPK4, 100%. Besides, the figures for the “Percent Control” value in the assay with RIPK5 and in the assay with ROCK1 were 80% and 84%, respectively.

Regarding `C[C@@H](Oc1cc(-n2cnc3ccc(OC4CCN(C)CC4)cc32)sc1C(N)=O)c1ccccc1Cl` [GSK579289A], the “Percent Control” value in the assay on PRKG1 was 100%; in the assay with PRKG2, 65%; in the assay with PRKR, 80%; in the assay on PRKX, 74%; in the assay on PRP4 it was 100%; with PYK2, 86%. Further, the “Percent Control” value in the assay on QSK stood at 85%; in the assay on RAF1, 100%; in the assay with RET(M918T) it was 99%; in the assay with RET(V804L) it was 100%; in the assay on RET(V804M), 84%; in the assay on RET it was 99%. The “Percent Control” value is on record as 13% with RIOK1; 91% with RIOK2; 34% in the assay with RIOK3; 89% with RIPK1; 87% with RIPK2; 33% with RIPK4. For the same molecule, the “Percent Control” value turned out to be 93% in the assay with RIPK5 and 87% in the assay on ROCK1.

Turning to `COc1cccc(-n2ncc3c(N/N=C/c4ccncc4)ncnc32)c1` [GW784752X], the “Percent Control” value in the assay on PRKG1 is 93%; with PRKG2, 100%; with PRKR, 80%; in the assay with PRKX, 38%; with PRP4 it was 84%; in the assay with PYK2, 95%. Also, the “Percent Control” value is given as 100% in the assay on QSK; 58% in the assay with RAF1; 93% in the assay with RET(M918T); 100% in the assay with RET(V804L); 87% in the assay on RET(V804M); 97% with RET. For the same molecule, the “Percent Control” value in the assay with RIOK1 stood at 79%; in the assay with RIOK2, 75%; in the assay on RIOK3, 94%; with RIPK1 it was 89%; in the assay on RIPK2, 38%; with RIPK4, 3.9%. Moreover, the figures for the “Percent Control” value in the assay with RIPK5 and in the assay with ROCK1 were 100% and 74%, respectively.

`Cl.O=C(Nc1ccc(Oc2ccc3[nH]c(NC(=O)c4ccccc4)nc3c2)cc1)Nc1cc(C(F)(F)F)ccc1F` [GW709042A]: the “Percent Control” value in the assay on PRKG1 was 91%; in the assay with PRKG2, 88%; in the assay on PRKR, 85%; in the assay on PRKX, 100%; in the assay on PRP4 it was 100%; in the assay with PYK2, 100%. Also, the “Percent Control” value in the assay with QSK is reported as 100%; in the assay with RAF1, 27%; in the assay with RET(M918T), 2.5%; in the assay with RET(V804L) it was 3.6%; in the assay with RET(V804M) it was 2.7%; with RET it was 0.6%. Also, the “Percent Control” value was 52% with RIOK1; 100% in the assay with RIOK2; 33% in the assay on RIOK3; 62% in the assay on RIPK1; 89% with RIPK2; 100% in the assay on RIPK4. Besides, the “Percent Control” value in the assay with RIPK5 worked out at 100%; in the assay on ROCK1, 95%.

On to `CC1=C(C(=O)Nc2ccc3[nH]ncc3c2)C(c2ccc3ccccc3c2)CC(=O)N1` (stereo not shown) [GSK270822A], for which the “Percent Control” value in the assay with PRKG1 is 48%; with PRKG2 it was 29%; in the assay on PRKR it was 89%; with PRKX, 22%; in the assay with PRP4, 62%; with PYK2, 77%. In addition, the “Percent Control” value in the assay on QSK was 91%; with RAF1, 87%; with RET(M918T) it was 34%; in the assay on RET(V804L) it was 46%; in the assay with RET(V804M), 66%; in the assay with RET, 28%. Moreover, the “Percent Control” value is recorded as 74% in the assay with RIOK1; 100% in the assay with RIOK2; 88% in the assay on RIOK3; 97% in the assay with RIPK1; 90% in the assay with RIPK2; 68% in the assay with RIPK4. In addition, the “Percent Control” value with RIPK5 came out at 96%.

For the molecule `O=C(Nc1n[nH]c2nc(-c3ccc(O)cc3)c(Br)cc12)C1CC1` [SB-725317], the “Percent Control” value in the assay on PRKG1 is 100%; in the assay on PRKG2 it was 97%; in the assay on PRKR it was 59%; with PRKX, 100%; in the assay on PRP4 it was 100%; with PYK2 it was 100%. For the same molecule, the “Percent Control” value stood at 100% in the assay on QSK; 46% in the assay on RAF1; 100% in the assay on RET(M918T); 100% in the assay with RET(V804L); 96% with RET(V804M); 100% with RET. Besides, the “Percent Control” value in the assay on RIOK1 is given as 55%; in the assay with RIOK2 it was 82%; in the assay on RIOK3 it was 56%; with RIPK1, 100%; in the assay on RIPK2, 100%; with RIPK4 it was 90%. Also, the “Percent Control” value with RIPK5 and with ROCK1 was 100% each time.

`NS(=O)(=O)c1ccc(N/N=C2\C(=O)Nc3ccc(-c4cnco4)cc32)cc1` [GW276655]: the “Percent Control” value with PRKG1 is 68%; in the assay with PRKG2 it was 57%; with PRKR, 54%; with PRKX, 100%; with PRP4, 100%; in the assay on PYK2, 79%. Moreover, the “Percent Control” value is 100% with QSK; 100% in the assay on RAF1; 59% with RET(M918T); 60% with RET(V804L); 92% in the assay with RET(V804M); 82% in the assay with RET. Moreover, the “Percent Control” value in the assay on RIOK1 is 27%; in the assay on RIOK2 it was 69%; in the assay on RIOK3, 51%; in the assay on RIPK1 it was 76%; in the assay on RIPK2, 84%; in the assay on RIPK4, 87%. Besides, the “Percent Control” value in the assay with RIPK5 amounted to 68%; with ROCK1, 8.8%.

Consider `NS(=O)(=O)c1ccc(N/N=C2\C(=O)Nc3ccc(C(=O)NCCc4c[nH]cn4)cc32)cc1` [GW300660X], for which the “Percent Control” value is 62% with PRKG1; 49% in the assay on PRKG2; 87% in the assay on PRKR; 100% with PRKX; 100% in the assay with PRP4; 100% with PYK2. The “Percent Control” value in the assay on QSK worked out at 89%; in the assay on RAF1, 100%; with RET(M918T) it was 100%; with RET(V804L), 100%; in the assay with RET(V804M), 100%; in the assay on RET it was 100%. Moreover, the “Percent Control” value is 74% in the assay on RIOK1; 100% in the assay with RIOK2; 78% in the assay on RIOK3; 100% in the assay on RIPK1; 100% in the assay with RIPK2; 80% with RIPK4. Also, the “Percent Control” value with RIPK5 was found to be 59%; with ROCK1, 67%.

Consider `COc1cc(N2CCN(C(C)C)CC2)ccc1Nc1nc(Nc2ccc(F)cc2C(=O)NC[C@@H](O)CO)c2cc[nH]c2n1` [GSK1392956A], for which the “Percent Control” value was 100% in the assay with PRKG1; 100% with PRKG2; 80% in the assay with PRKR; 80% with PRKX; 100% in the assay with PRP4; 2.4% in the assay with PYK2. Moreover, the “Percent Control” value in the assay with QSK came to 100%; in the assay with RAF1, 100%; in the assay with RET(M918T), 93%; in the assay with RET(V804L), 86%; with RET(V804M), 88%; in the assay with RET it was 85%. Besides, the “Percent Control” value with RIOK1 worked out at 66%; in the assay on RIOK2 it was 27%; in the assay on RIOK3, 79%; in the assay with RIPK1, 76%; with RIPK2, 100%; in the assay on RIPK4, 84%. The “Percent Control” value is 25% with RIPK5 and 87% in the assay with ROCK1.
